PubChem BioAssay AID624300 (Southern Research Specialized Biocontainment Screening …, 2012)
Out of some 2,400 compounds screened, about 360 (15%) were called active.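 How the source made its calls: active means viability falls under 70% at one or more tested concentrations, taken as toxicity; inactive means viability stays over 70% at every dose.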 These entries were drawn from the full list. Results with a measured potency or affinity are listed apart.

Assay: viability loss in HeLa cells – cytotoxicity control for MgcRacGAP inhibitor project, dose response (AID 624300);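 further: 100% = median of untreated control wells on the same plate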
Conditions: CellTiter-Glo luminescence, 24 h; series mostly up to 100 µM; viability: at the top concentration

Row | SMILES | viability
1 | CCOc1cc(/C=N\NC(=O)c2c(C)nc3ccccn23)ccc1O | 97.5% (inactive)
2 | Oc1ccc(-c2cn3c(n2)SCC3)cc1 | 103% (inactive)
3 | CCN(CC)c1ccc(NC(=O)COc2ccc(-n3cnnn3)cc2)cc1 | 99.8% (inactive)
4 | COc1cc(/C=C/CN2CCC(CO)(CC3CCCCO3)CC2)ccc1O (stereo not drawn) | 102% (inactive)
5 | CC(NS(=O)(=O)c1ccc(Cl)cc1)C(=O)OCC(=O)Nc1ccc(N(C)C)cc1 (stereo not drawn) | 98.3% (inactive)
6 | COC(=O)c1c(NC(=O)CCNCc2ccco2)sc2c1CCC2 | 84.9% (inactive)
7 | CCN(CC)CCCNCC(=O)Nc1ccc2c(c1)CCC2 | 100% (inactive)
8 | O=c1c2ccccc2n2c(=S)[nH]nc2n1-c1ccccc1 | 92% (inactive)
9 | CN(C)C=NC1=NN(c2cccc(C(F)(F)F)c2)CC1 | 89.1% (inactive)
10 | Cc1ccc(N2C(N)=C(C#N)C3(C(=O)N(C)c4ccccc43)C3=C2CC(C)(C)CC3=O)cc1Cl (stereo not drawn) | 100% (inactive)
11 | C=C1CC(C(=O)N/N=C/c2ccc(O)cc2)C1 | 107% (inactive)
12 | O=c1c2ccc(F)cc2sn1-c1ccccc1 | 82.4% (inactive)
13 | CC(=O)Nc1ccc2sn(-c3ccccc3)c(=O)c2c1 | 97.9% (inactive)
14 | COc1ccc(N2C(=O)/C(=C/N(C)C)NC2=S)cc1 | 98% (inactive)
15 | COc1cccc(-c2cc(C(=O)N3CCN(c4ccc(F)cc4)CC3)no2)c1 | 102% (inactive)
16 | NS(=O)(=O)c1ccc(CCNCC(=O)N2CCC(Cc3ccccc3)CC2)cc1 | 92.9% (inactive)
17 | CSC1=NN(c2ccccc2)CN(c2ccccc2)N1C | 86.8% (inactive)
18 | O=C(CNc1ccc(Oc2ccccc2)cc1)N1CCOCC1 | 94.5% (inactive)
19 | COCC(C)NCc1ccccc1C (stereo not drawn) | 101% (inactive)
20 | C[n+]1ccc(/C=C/c2ccccc2O)c2ccccc21 | 97.5% (inactive)
21 | CCOc1ccccc1N1CCN(C/C=C/c2ccc(N(C)C)cc2)CC1 | 83.7% (inactive)
22 | CN(C)c1ccc(C=Cc2cnccn2)cc1 | 91.6% (inactive)
23 | CCOCCCn1c(=O)c2ccccc2n2c(=S)[nH]nc12 | 96.2% (inactive)
24 | COc1cc(/C=C(/NC(=O)c2ccccc2)C(=O)Nc2ccc(O)cc2)c([N+](=O)[O-])cc1OC | 110% (inactive)

Row | SMILES | viability
25 | COc1ccc(CN2CCN(Cc3ccc(C(F)(F)F)cc3)CC2)cc1 | 90.6% (inactive)
26 | O=C(NCc1ccccc1)/C(=C\c1ccc(O)cc1)NC(=O)c1ccco1 | 107% (inactive)
27 | CC(C)C1=Nc2cccc3cccc(c23)N1 | 88.5% (inactive)
28 | COc1ccc(OC(=O)COc2cccc(C)c2)cc1 | 101% (inactive)
29 | CN(C)c1ccc2cc(S(=O)(=O)O)cc(O)c2c1 | 95.7% (inactive)
30 | ON=C1c2ccccc2-c2ccc(O)cc21 | 97.5% (inactive)
31 | O=C(O)c1ccc2c(c1)C(=O)/C(=C\c1ccco1)C2=O | 100% (inactive)
32 | Clc1nc(NCc2cccnc2)nc(N2CCOCC2)n1 | 101% (inactive)
33 | COc1cc(N)ccc1NC(=O)c1cccs1 | 104% (inactive)
34 | COc1ccc(NC2CCCN(C(=O)c3ccc(C)nc3)C2)cc1 (stereo not drawn) | 105% (inactive)
35 | COc1cc(/C=C/C(=O)OCC(=O)NCCC2=CCCCC2)ccc1O | 95.2% (inactive)
36 | COc1ccc(OC)c(CN2CCSCC2)c1 | 96.5% (inactive)
37 | CCOc1cc(N2CCOCC2)c(OCC)cc1NC(=O)c1ccc(C)s1 | 112% (inactive)
38 | Cc1ccc(/C=[N+](\[O-])c2ccc(N(C)C)cc2)c2nsnc12 | 102% (inactive)
39 | CN(C)c1cc2c3ccccc3n(C)c2cc1N | 101% (inactive)
40 | CCOC(=O)SC1=N/C(=C\c2ccc(N(C)C)cc2)C(=O)S1 | 92.7% (inactive)
41 | COc1ccc(NC2=NCCC2)cc1 | 101% (inactive)
42 | COc1cc(/C=C/C(=O)OCC(=O)N2CCC(Cc3ccccc3)CC2)ccc1O | 86.3% (inactive)
43 | Cc1ccc2oc(=O)c(/C=C(\O)c3ccccc3)nc2c1 | 92.1% (inactive)
44 | C/C(=N\NC(=O)CSCc1ccccc1Cl)c1cc(O)ccc1O | 96.4% (inactive)
45 | COc1ccc(C(=O)Nc2ccc(N3CCCCCC3)cc2)cc1S(=O)(=O)N1CCOCC1 | 96.8% (inactive)
46 | CCOc1ccc(Nc2n[nH]c(=S)s2)cc1 | 98.4% (inactive)
47 | COc1cc(/C=N\NC(=O)CNC(=O)C(c2ccccc2)c2ccccc2)ccc1O | 101% (inactive)
48 | CSc1ncnc2c1ncn2CCCNc1ccc(C)c(C)c1 | 93.2% (inactive)

Row | SMILES | viability
49 | CCOC(=O)c1sc(/N=C/c2c(O)ccc3ccccc23)cc1C | 96.4% (inactive)
50 | Nc1ccc(Nc2nc(-c3cc4ccccc4oc3=O)cs2)cc1 | 109% (inactive)
51 | Nc1ccc2c(c1Br)Cc1ccccc1-2 | 93.5% (inactive)
52 | COc1cc(CN2CCN(Cc3ccc(C(F)(F)F)cc3)CC2)cc(OC)c1OC | 82% (inactive)
53 | Nc1c(Cl)cc(NC(=O)c2ccccc2C(=O)O)cc1Br | 103% (inactive)
54 | COc1ccc2c(c1OC)C(=O)OC2CC(=O)c1ccc(O)c(O)c1 (stereo not drawn) | 102% (inactive)
55 | O=C(/C=C/c1ccc(O)c(O)c1)NC(=O)c1ccccc1O | 106% (inactive)
56 | COc1ccc(/C=N/NC(=O)c2ccc(CSc3nc(C)cc(C)n3)cc2)cc1O | 82.1% (inactive)
57 | O=C(COc1cccc2cccnc12)N/N=C/c1ccc(O)cc1 | 88.5% (inactive)
58 | COc1ccc(NC(=O)c2cccc(-c3ccc(O)cc3)c2)cn1 | 83.5% (inactive)
59 | O=C(Nc1ccccc1)c1cccc(-c2nnc(-c3ccccc3)o2)c1 | 106% (inactive)
60 | O=C(CN1CCCCCC1)NCC1CCCO1 (stereo not drawn) | 106% (inactive)
61 | C#CCOCCOCCOCCNc1nc(N2CCN(C(=O)C([C@@H](C)O)n3cc([C@@H](N)CCCCN)nn3)CC2)nc(N2CCN(C(=O)[C@H](CO)n3cc([C@@H](N)C(C)C)nn3)CC2)n1 (stereo partly drawn) | 107% (inactive)
62 | OCCN(C=NC1=NN(c2cccc(C(F)(F)F)c2)CC1)CCO | 88.6% (inactive)
63 | O=C(N/N=C/c1ccc(O)c(O)c1)c1ccc(-n2cnnn2)cc1 | 105% (inactive)
64 | Cc1cc(-c2n[nH]c(=S)n2/N=C/c2sccc2C)n[nH]1 | 97.8% (inactive)
65 | COc1ccc(NCCC#N)cc1 | 108% (inactive)
66 | COc1ccc(NC2CCCN(C(=O)c3cccc(N(C)C)c3)C2)cc1 (stereo not drawn) | 93.3% (inactive)
67 | CCOc1cc(N2CCOCC2)c(OCC)cc1NCC(=O)N1CCN(Cc2ccccc2)CC1 | 98.9% (inactive)
68 | Cc1[nH]n(-c2ccccc2)c(=O)c1/C=N/N(C)c1ccccc1 | 94.8% (inactive)
69 | Nc1ccc(N2CCN(c3cccc(Cl)c3)CC2)cc1 | 109% (inactive)
70 | Brc1cccc(OCCN2CCOCC2)c1 | 100% (inactive)
71 | CCS(=O)(=O)NC(C)C(c1cccs1)N1CCN(c2ccc(OC)cc2)CC1 (stereo not drawn) | 97.6% (inactive)
72 | O=C1CCCCCN1Sc1ccccc1 | 93% (inactive)

Row | SMILES | viability
73 | C=C1c2cccc(O)c2C(O)=C2C(=O)[C@]3(O)C(O)=C(C(N)=O)C(=O)[C@@H](N(C)C)[C@@H]3[C@@H](O)[C@H]12 | 92.5% (inactive)
74 | CCOc1cc(-c2cc(-c3ccc(N)cc3)nc(N)c2C#N)ccc1O | 80.9% (inactive)
75 | CCOc1cc(-c2cc(-c3ccccc3)nc(N)c2C#N)ccc1O | 104% (inactive)
76 | CCOc1cc(/C=N/NC(=O)c2ccccc2-n2cccc2)ccc1O | 114% (inactive)
77 | Nc1ccc2nc(-c3ccc(Cl)cc3)[nH]c2c1 | 83.3% (inactive)
78 | Nc1ccc2nc(-c3cccnc3)[nH]c2c1 | 92.3% (inactive)
79 | COc1cc(CNC2CCCCC2OC)cc(OC)c1 (stereo not drawn) | 100% (inactive)
80 | COc1ccc2c3c(cccc13)N(C)N=C2C | 85.7% (inactive)
81 | Cc1cccc(N2CCC(N=CN(C)C)=N2)c1 | 84.3% (inactive)
82 | CCOC(=O)N/N=C/c1ccc(N(CC)CC)cc1O | 107% (inactive)
83 | O=C(CCC(=O)Nc1ccc(F)cc1)N/N=C/c1ccc(O)cc1 | 99.1% (inactive)
84 | Cc1cc(N2CCCC2)ccc1NC(=O)CN1C(=O)NC2(CCCCC2)C1=O | 98.7% (inactive)
85 | COc1ccc(CN(C)CCc2ccccn2)cc1OC | 99% (inactive)
86 | COc1cc(CN(C)CCc2ccccn2)cc(OC)c1OC | 101% (inactive)
87 | COc1cc(/C(C)=N/N2CCN(Cc3ccc(C)cc3)CC2)ccc1O | 89.5% (inactive)
88 | O=C(CN1CCN(S(=O)(=O)c2ccccc2F)CC1)N1CCc2ccccc2C1 | 95.5% (inactive)
89 | O=C(O)CCCn1c(=S)[nH]c2c(sc3ccc([N+](=O)[O-])cc32)c1=O | 90.5% (inactive)
90 | O=c1c2sc3ccccc3c2[nH]c(=S)n1CCN1CCOCC1 | 96.8% (inactive)
91 | COc1cc(/C=N/NC(=O)c2cnccn2)ccc1O | 98.5% (inactive)
92 | CC1CN(CCCCN2C(=O)c3ccccc3C2=O)CC(C)O1 (stereo not drawn) | 102% (inactive)
93 | CCCCN(CC)CCNC(=O)CCC(=O)Nc1ccc2nc(N3CCN(C)CC3)cc(C)c2c1 | 107% (inactive)
94 | CCCCN(CCCC)CCNC(=O)CSCc1ccc(C)cc1 | 93% (inactive)
95 | CC1(C)Nc2cccc3cccc(c23)N1 | 104% (inactive)
96 | COc1ccc(Br)cc1CN1CCC(N2CCCC2)CC1 | 112% (inactive)

Row | SMILES | viability
97 | CCOc1ccc(NCc2cccn2-c2nnc(N3CCC(C(=O)NCCCN4CCCCC4)CC3)s2)cc1 | 93.5% (inactive)
98 | CC(/C=C/c1ccc(O)cc1)=N/O | 107% (inactive)
99 | COc1ccc(NC2CCCN(C(=O)CSc3ccccc3)C2)cc1OC (stereo not drawn) | 97.7% (inactive)
100 | CC1(C)OC(=O)C(=Cc2ccc(-c3ccc(S(N)(=O)=O)cc3)o2)C(=O)O1 | 99.5% (inactive)
101 | Cc1ccc(/C=C2/C(=O)c3ccc(C(=O)O)cc3C2=O)o1 | 95.9% (inactive)
102 | Cc1ccc(/C=C2/C(=O)ON=C2c2ccccc2)o1 | 83.9% (inactive)
103 | O=S(=O)(O)c1cc(O)c2cc(Nc3ccccc3)ccc2c1 | 101% (inactive)
104 | Nc1ccccc1Nc1cccc(C(F)(F)F)c1 | 96.2% (inactive)
105 | CCOC(=O)c1[nH]c2ccc(C)cc2c1N | 80.9% (inactive)
106 | COc1cc(/C=C/C(=O)OCc2cn3cc(Cl)ccc3n2)ccc1O | 113% (inactive)
107 | O=C(Nc1ccc(Nc2ccccc2)cc1)C1CC1 | 98.6% (inactive)
108 | O=C(O)c1ccccc1C(=O)Nc1ccc(Nc2ccccc2)cc1 | 80.3% (inactive)
109 | Cc1oc(-c2ccccc2)cc1C(=O)Nc1ccc(N(C)C)cc1 | 101% (inactive)
110 | CC(=O)Nc1ccc(Nc2ccccc2)cc1 | 98.2% (inactive)
111 | CCN1CCN(c2ccc(N=Cc3ccc(O)cc3O)cc2)CC1 | 99% (inactive)
112 | Cc1ccc(C)c(OCCCCN2CCCCC2)c1 | 92% (inactive)
113 | CCOc1cc(/C=C/c2cccc[n+]2C)ccc1O | 103% (inactive)
114 | c1csc(CNc2ccc3c(c2)OCCO3)c1 | 96.3% (inactive)
115 | Cc1ccc(S(=O)(=O)Oc2ccc(/C=C3\C(=N)N4N=C(S(C)(=O)=O)SC4=NC3=O)cc2)cc1 | 106% (inactive)
116 | CCN(CC(=O)NCc1ccc(F)cc1)C(=O)CN1CCN(c2ccc(OC)cc2)CC1 | 104% (inactive)
117 | O=C(CNCC1CCCO1)Nc1ccc(N2CCCCCC2)cc1 (stereo not drawn) | 95.6% (inactive)
118 | Cc1ccccc1N1C(S)=C(C#N)C(=O)NC1c1cccs1 (stereo not drawn) | 98.3% (inactive)
